Experimental data as given in PubChem BioAssay AID1963576 (National Center for Advancing Translational Sciences (NCATS), 2024).
The whole screen tested about 46,000 compounds, of which about 60 (0.1%) were called active. About 3% were inconclusive and are not listed. Only a selection was taken, and actives are over-represented in it overall. Unmarked numbers belong to inactive results. Calls come from the whole dose curve; as a rule, active = well fitted inhibition curve with a large enough effect; inconclusive = small, poorly fitted or top-dose-only effect; inactive = no such curve, though single readings can be large or run the other way.

Test: Primary qHTS assay for Inhibitors of ovarian cancer metastasis using an organotypic tumor microenvironment (TME) model.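 For Potency: count of GFP cancer cells still attached after washing and fixation.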 Note: nearly all actives have a fitted effect of over 65% in size.
Conditions: SKOV3ip1-GFP adhesion/invasion on 3D omental model, fluorescence; series mostly up to 45.8 µM; activity change, negative = inhibition: at the top concentration
Excerpt: PI: Ernst Lengyel MD., Ph.D. Department of Obstetrics and Gynecology, Section of Gynecologic Oncology University of Chicago Medicine, Chicago, Illinois. The tumor microenvironment (TME) is a key determinant of metastatic efficiency. We performed a quantitative high-throughput screen (qHTS) of diverse medicinal chemistry tractable scaffolds (44,420 compounds) and pharmacologically active small molecules (386 compounds) using a layered organotypic, robust assay representing the ovarian cancer metastatic TME. This 3D model contains primary human mesothelial cells, fibroblasts, and extracellular matrix, to which fluorescently labeled ovarian cancer cells are added. Initially, 100 compounds inhibiting ovarian cancer adhesion/invasion to the 3D model in a dose-dependent manner were identified. Of those, eight compounds were confirmed active in five high-grade serous ovarian cancer cell lines and were further validated in secondary in vitro and in vivo biological assays. […] Specifically, NCGC00117362 and PP-121 inhibited ovarian cancer adhesion, invasion, and proliferation, whereas milciclib inhibited ovarian cancer invasion and proliferation. […] To evaluate the clinical potential of NCGC00117362, structure - activity relationship studies were performed. […] The three compounds identified have promise as therapeutics for prevention and treatment of ovarian cancer metastasis.
PROTOCOL TABLE (as described by Inglese J, Shamu CE and Guy RK. 2007) SEQUENCE No. (e.g., 1, 2, 3, etc.); […] (e.g., Cells, Incubation, Reagent, etc.); VALUE; DESCRIPTION. 1; Cells; 4 uL; primary human omental fibroblast, black, clear bottom, low base, 1536-well Aurora assay plate. 2; Incubation; 48 hr; 37C. 3; Cells; 3 uL; 1,200 SKOV3ip1-GFP cells. 4; Compounds; 23nL; acoustic dispenser. 5; Incubation; 2 hr; room temperature. 6; Incubation; 16 hr; 37C. 7; Wash; 5 uL; 1x PBS. 8; Fixing; 5 uL; 4% paraformaldehyde (PFA). 9; Incubation; 15 min; room temperature 10; Wash, 5 uL; 1x PBS. 11; Detection; Fluorescence, excitation filter 488 nm, emission filter 509 nm. NOTES (numbers refer to Sequence numbers above) 1. For the 1,536-well format, 40 primary human omental fibroblasts and 400 mesothelial cells were seeded with 0.02 µg fibronectin and 0.02 µg collagen type I in 4 µL of growth media (2.3 mm2; Supplementary Fig. S1A). 2. Assay plates were incubated for 48 hours at 37 C. 3. After incubation, 1,200 SKOV3ip1-GFP were seeded in 3 µL of serum-free media (growth media minus FBS) on top of primary human omental cells. 4. Compounds or controls were added to each well immediately after the addition of the cancer cells. Compounds were screened in four doses (0.36-46 µmol/L), and the plates contained the positive control (Tomatine) in eight doses (0.035-75 µmol/L) and DMSO (equal volume controls) 5 - 6. The plates were incubated at room temperature for 2 hours and then at 37 degrees C for 16 hours. 7 - 10. Following incubation, the media were aspirated and each well washed with PBS (5 µL) and then fixed with 4% paraformaldehyde (PFA; 5 µL). After 15 minutes, the PFA solution was aspirated, PBS (5 µL) was added. 11. The number of GFP-labeled cells analyzed using a fluorescent cytometer TTP LabTech Acumen eX3 using 488 nm excitation filter and 509 nm emission filter. Data was normalized to the DMSO treated for negative and Tomatine treated wells for positive control. REFERENCES: Inglese J, Shamu CE and Guy RK, Reporting data from high throughput screening of small molecule libraries, Nature Chemical Biology, 2007, 3(8): 438-441. doi.org/10.1038/nchembio0807-438. Yasgar A, Shinn P, Jadhav A, Auld DS, Michael S, Zheng W, Austin CP, Inglese J and Simeonov A, Compound Management for Quantitative High-Throughput Screening. J. Assoc. Lab. Auto., 2008, 13: 79-89. doi: 10.1016/j.jala.2007.12.004.
Potency is the fitted concentration of half-maximal effect.

Compound | activity change, negative = inhibition | outcome | Potency
Cc1cc2nc(NC(=O)c3ccc(S(=O)(=O)N4CCOCC4)cc3)sc2cc1C | -13.4% |  | 
COc1ccc(CCNCc2c(C(=O)O)c(C)n(Cc3cccc(C)c3)c2C)cc1OC | -2.02% |  | 
O=C(CSCc1cnn(-c2ccccc2)c1-n1cccc1)NCc1ccccc1Br | 0.114% |  | 
COc1ccc(NC(=O)C(=O)NCc2ccco2)cc1 | -4.16% |  | 
O=C(Nc1ccc(-c2nc3cc(NC(=O)c4ccccc4Cl)ccc3o2)cc1)c1ccccc1Cl |  | inactive | 
COc1ccc(-c2cn3c(C)c(C(=O)Nc4cc(C)cc(C)c4)sc3n2)cc1 |  |  | 8.91 µM (active)
CCOC(=O)CN1C(C(=O)c2ccccc2)=C(OC(=O)C(C)(C)C)c2ccccc2S1(=O)=O |  | inactive | 
O=C(NCCC1=CCCCC1)c1ccc2c(c1)N(Cc1ccccc1F)C(=O)c1ccccc1S2(=O)=O | -1.06% |  | 
COc1ccc(C2(C#N)CCC(C(=O)O)CC2)cc1OC1CCCC1 (stereo not drawn) | 9.33% |  | 
Cc1cccc(NC(=O)CN(c2ccc(C(C)C)cc2)S(=O)(=O)c2c(C)nn(C)c2C)c1C | -7.12% |  | 
COc1ccc2c(C)c(CCC(=O)NCc3ccc(OC)c(OC)c3)c(=O)oc2c1 | -0.405% |  | 
O=[N+]([O-])c1cc(-c2nc(-c3ccccc3)no2)ccc1NCc1ccco1 | 6.86% |  | 
Cc1ccc2c(=O)c(C(=O)c3ccc(F)cc3)cn(CC(=O)NC3CCCCC3)c2n1 | 6.33% |  | 
COc1cccc(C(=O)NC(=O)Nc2ccc(-c3cc(C(F)(F)F)nn3-c3ccccc3)cc2)c1 | -6.28% |  | 
CCOC(=O)c1nc(Nc2ccc(C(=O)OC)cc2)c2ccccc2n1 |  | inactive | 
O=C(Nc1ccc(OC(F)(F)F)cc1)c1cc2c(=O)n3ccccc3nc2s1 | 6.53% |  | 
O=C(CC1Oc2ccc(Cl)cc2NC1=O)NCc1ccccc1 (stereo not drawn) | -7.3% |  | 
O=C(Nc1c(-c2ccc(F)cc2)nc2ccccn12)c1cccc(F)c1 |  | inactive | 
CCN1C(=O)c2ccccc2S(=O)c2ccc(C(=O)NCc3ccc(F)cc3)cc21 (stereo not drawn) | 4.34% |  | 
Cc1ccc(C(=O)Nc2ccccc2F)cc1S(=O)(=O)N1CCOCC1 | -6.33% |  | 
Cc1ccc(NC(=O)Cn2cnc3nc4c(cc3c2=O)CCCC4)cc1Cl | -18.1% |  | 

Compound | activity change, negative = inhibition | outcome | Potency
Cc1c(Cl)cccc1NC(=O)C1CCCN(c2ncnc3onc(C)c23)C1 (stereo not drawn) | -1.22% |  | 
Cc1ccc(C(=O)Nc2cc3c(cc2N2CCCC2)n(C)c(=O)c(=O)n3C)cc1 | 6.74% |  | 
CCOc1ccc(NC(=O)c2cc3c(=O)n(Cc4cccs4)ccc3nc2C)cc1 | 2.81% |  | 
Cc1ccc(Cl)cc1NC(=O)NC1COc2ccccc2C1 (stereo not drawn) | -3.78% |  | 
Cc1ccc(CSc2oc(-c3cccs3)nc2S(=O)(=O)c2ccc(C)cc2)cc1 | 2.23% |  | 
COc1cc(C(=O)N2CCC(c3ccncc3)CC2)cc(OC)c1OC |  | inactive | 
CC(C)Cn1c(=O)c2ccccc2n2c(CCC(=O)N3CCN(c4cccc(Cl)c4)CC3)nnc12 |  | inactive | 
CCN(CC)CCCCNc1ncc2c(n1)N(C)C(=O)N(c1c(Cl)c(OC)cc(OC)c1Cl)C2 |  | inactive | 
CC(C)(C)C1CCc2c(sc(NC(=O)c3ccccc3F)c2C(=O)N2CCCCC2)C1 (stereo not drawn) | 6.61% |  | 
CC1=C(C(=O)OCc2ccc(C)cc2)C(c2ccccc2Cl)CC(=O)N1 (stereo not drawn) |  | inactive | 
COc1ccccc1-c1cc2nc(C)c(CCC(=O)NC3CCCCC3)c(C)n2n1 | -9.62% |  | 
CCOC(=O)c1c(NC(=O)c2cc(CC)on2)sc(C(C)=O)c1C | 8.82% |  | 
Cc1cc(O)c(C(c2ccccc2)N2CCN(c3ccccc3F)CC2)c(=O)n1Cc1ccco1 (stereo not drawn) | -0.378% |  | 
CCN(Cc1ccccc1)C(=O)CCS(=O)(=O)c1ccc2c(c1)oc(=O)n2C | 8.58% |  | 
COc1ccccc1CNC(=O)C(=O)NCC(c1ccco1)S(=O)(=O)c1ccc(F)cc1 (stereo not drawn) | 1.95% |  | 
Cn1c(SCC(=O)N2CCCc3ccccc32)ncc(C(=O)Nc2ccc(F)cc2)c1=O |  | inactive | 
CN1CCN(c2oc(-c3ccc(COc4ccc(Cl)cc4)o3)nc2C#N)CC1 | 3.31% |  | 
Cc1ccc2cccc(NC(=O)c3cccc4ccccc34)c2n1 | -4.99% |  | 
CCCCNC(=O)C1CCCN(c2nnc(C)c3c(C)n(-c4ccc(Cl)cc4)nc23)C1 (stereo not drawn) | 4.38% |  | 
COc1cc(Cl)c(NC(=O)C(NS(=O)(=O)c2cccs2)C(C)C)c(OC)c1 (stereo not drawn) | 6.82% |  | 
COc1ccc(-c2cc(C(=O)Nc3sc4c(c3C(N)=O)CCCC4)no2)cc1 | 33.1% |  | 

Compound | activity change, negative = inhibition | outcome | Potency
Cc1ccc(C)c(N2CCN(C(=O)CCc3c(C)nc4c(c3C)c(=O)n(C)c(=O)n4C)CC2)c1 | -15.3% |  | 
CCCCN(C)S(=O)(=O)c1ccc(C(=O)Nc2sc3c(c2C(N)=O)CC(C)(C)NC3(C)C)cc1 | -2.75% |  | 
Cn1ccc2cc(S(=O)(=O)N3CCCC(C(=O)NCc4ccccc4F)C3)ccc21 (stereo not drawn) | -6.3% |  | 
Cc1cccc(N2CCN(S(=O)(=O)c3ccc4[nH]c5c(c4c3)CCCCC5)CC2)c1C | -7.22% |  | 
COc1ccc(C2=CC(c3ccccc3Cl)n3nc(-c4ccc(Cl)cc4)nc3N2)cc1 (stereo not drawn) |  | inactive | 
O=C(c1ccc(C(F)(F)F)cc1)N1CCC(c2nc(-c3ccc(S(=O)(=O)N4CCCC4)cc3)no2)CC1 | 8.1% |  | 
CCN1CCN(c2ncnc3c2cnn3-c2ccc(C)c(C)c2)CC1 |  | inactive | 
CCOc1cc(C2C(C(=O)OC)=C(C)NC3=C2C(=O)c2ccccc23)ccc1O (stereo not drawn) | -5.14% |  | 
CC(C)c1ccc(Cn2c(COc3ccccc3)nc3ccccc32)cc1 | -0.836% |  | 
CCCCOc1ccc(NC(=O)c2cc3c(n(-c4ccc(Cl)cc4)c2=O)CCCC3=O)cc1 | 0.925% |  | 
Cn1c(C(=O)Nc2cccc(C(F)(F)F)c2)cc2c(=O)n3ccccc3nc21 | 3.13% |  | 
Cc1cc(C)c2oc(C(=O)Nc3c(C(=O)Nc4ccccc4)oc4ccccc34)cc(=O)c2c1 | -0.148% |  | 
COc1ccc(C2(Nc3cccc(F)c3)C(=O)c3ccccc3C2=O)cc1 |  | inactive | 
CCOc1ccc(-c2nonc2NC(=O)c2oc3ccc(C)cc3c2C)cc1OCC | -20.8% |  | 
O=c1c(NCc2cccs2)nccn1-c1ccccc1 | 3.18% |  | 
COc1ccc2c(CNCCc3ccccc3C)c(C(=O)O)n(Cc3ccccc3C)c2c1 | 1.4% |  | 
COc1ccc(-c2nc(CN3CCC(C(=O)NCCN(CC(C)C)CC(C)C)CC3)c(C)o2)cc1OC | 3.13% |  | 
CSc1ccc(NC(=O)Cn2nnnc2-c2ccccc2F)cc1 | -8.04% |  | 
COc1cc(C=CC(=O)O)ccc1O | 0.771% |  | 
COc1ccc(CCNC(=O)CCCCn2c(=O)c3ccccc3n(Cc3ccccc3C)c2=O)cc1OC | 9.65% |  | 
COc1ccc(CCNC(=O)C(=O)NCC(c2ccco2)S(=O)(=O)c2cccs2)cc1OC (stereo not drawn) | 12% |  | 
